Assay results: paper PMC12136788
In all, about 24,000 sequences were measured (“enrichment r”: median about 0.99, highest 2% from about 3.7 on). The entries come from a sample that favours the highest values as a whole.

T1: UNK ZnF1-3 (human, UniProt Q9C0B0 31-174)
T1 sequence: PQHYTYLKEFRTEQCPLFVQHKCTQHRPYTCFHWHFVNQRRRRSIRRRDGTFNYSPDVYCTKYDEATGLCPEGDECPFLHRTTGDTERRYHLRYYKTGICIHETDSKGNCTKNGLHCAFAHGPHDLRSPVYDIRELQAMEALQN

B1: chr4:25749455:25749456:-_ENSG00000091490_ENST00000264868|hu_hu|hu_hu_hu_mus_False|48_68 (ssRNA)
RNA: GGGAGUUCUACAGUCCGACGAUCGCACUAUGACCUCUAGAAAAAUCCACAGGGGGAAAAAAUGUAAACCAAUUUACAAUGUUAUCGCCCUCCCUGCGUGUGGAGUGUUUGUCUCAAGGCUCCUUCUAGCUGCUGGAUUUGGGACAACAGAGGAUUGAGCAUCA
B2: chr17:25064881:25064882:-_ENSMUSG00000024163_ENSMUST00000117509|mus_mus|FALSE|FALSE (ssRNA)
RNA: GGGAGUUCUACAGUCCGACGAUCAUAAUGUUCUACCUGGAUCUGGAGUUCUUUCUUCUCUUGUUCCAAGGCAUCUUCAAAUUCGAUGAAUUUCUCCUCGGCCUGUUUGCGCAGCGCCUUCUCGCGCUCGUAUUGCGUGAGCAGCAACAGAGGAUUGAGCAUCA
B3: chr3:51263940:51263941:+_ENSMUSG00000063273_ENSMUST00000029303|mus_hu|FALSE|FALSE (ssRNA)
RNA: GGGAGUUCUACAGUCCGACGAUCGUAAAAUGGAUGCUGUCGAAGUACAUCUUCUAGUUUUAAUAAGUCCACAUAUGAUCUAAGGGUAAUCUUCCUCAUACAGUAUGUAUGAAAGUCAAACUGGUCAUCAGUGAUUUCUAUAAACAACAGAGGAUUGAGCAUCA
B4: 136207635_136207755_6660_3pUTR_ENSMUSG00000028664_ENSMUST00000105845|mouse|control|control (ssRNA)
RNA: GGGAGUUCUACAGUCCGACGAUCGUAUAAGUGUUCUCUGCUACUCUUGUGUCUGCUCAGAAGCAGUGGGUCUAGCACUAAGGAUGUCACUAUUGACCAUAACUUCUUUCCUAGAGAUAAGGUCUUAUGUGGCCCAGGCUGGCUCAACAGAGGAUUGAGCAUCA
B5: chr6:114281168:114281169:-_ENSG00000196591_ENST00000368632|hu_hu|hu_hu_hu_mus_True|8_108 (ssRNA)
RNA: GGGAGUUCUACAGUCCGACGAUCUUCCAUUUUUCUGUAUAAACCAUAAUUUAGCAGCAAGUUAUGAGUCAUCCGGAUUCUAUGAGGCUUCAUGGGAUGACCCUGGCCAUAAUAAUAAUUGCCAAUAUCACAGAUUCAGUAGUACAACAGAGGAUUGAGCAUCA
B6: chr17:73267850:73267851:+_ENSMUSG00000024063_ENSMUST00000024857|mus_mus|FALSE|FALSE (ssRNA)
RNA: GGGAGUUCUACAGUCCGACGAUCGAAAUAUACAGACAUGAAGUCCUAGGGGAGGCUGACCCACGCCCUUGUGAUUAAGAAAAACAAAACAAAACAAAACAAACAAACAAACAAAAAAAAACCAGUCACUGAGUCCUGAAUGAGCAACAGAGGAUUGAGCAUCA
B7: chr1:135034296:135034297:+_ENSMUSG00000046062_ENSMUST00000052529|mus_hu|FALSE|FALSE (ssRNA)
RNA: GGGAGUUCUACAGUCCGACGAUCUAGCCUAACAUAGACAGGCCAAAUCAUUGAAAUAAAAAAAAUAUAGAAAAACAUAAAAGCCCAUUAACUUCUGAAUUUUGGGAAAGAAACAAGAAAGAGCCCAAAGUUUUCAGAUAGGCACAACAGAGGAUUGAGCAUCA
B8: chr10:114190419:114190420:-_ENSG00000023041_ENST00000369405|hu_hu|FALSE|FALSE (ssRNA)
RNA: GGGAGUUCUACAGUCCGACGAUCGGGCAGGAAUUCAAAGGCAUAUGCAGAAUGGCUUCUCCAUUUCAAAAUGGUAAUAAAAAUAUUUAAAUCAUGGCACUAGGGCACCUUUGAGGAAAAGAACAUCUUAACCAGAGUAGGCUCCAACAGAGGAUUGAGCAUCA
B9: chr2:55200753:55200754:-_ENSG00000115310_ENST00000317610|hu_hu|motif|central (ssRNA)
RNA: GGGAGUUCUACAGUCCGACGAUCUUGGAUUUUAGCCAUAGCAUCUUUAACAUUCUUAUUUGCAAGUCCUAGAUAAUGAUCGGUCUGUGCCUGAUGCCGUUCAUAAAUAACAGGAACACUGAAGAGUGAAAUGAGAGCCAAAAUCAACAGAGGAUUGAGCAUCA
B10: chr15:81824118:81824119:-_ENSMUSG00000022472_ENSMUST00000152227|mus_mus|motif|central (ssRNA)
RNA: GGGAGUUCUACAGUCCGACGAUCGAAGGGAACCUUAAGGUCCCUCUGGAAUCUGGAGUCUAGAUCAUAGACUUCGGGGCGGUUGCUGCCCAUGAAAUCCUAGCAGCAUAUCAUUAAGAAAACGCCCACUCACACCCCAACCACCAACAGAGGAUUGAGCAUCA
B11: 14087313_14087433_2671_3pUTR_ENSG00000147862_ENST00000380959|human|control|control (ssRNA)
RNA: GGGAGUUCUACAGUCCGACGAUCGGGAAAAUAAAUUCGUUCAAAAUUAUUUUAAAUUCUUUUUAAUCCCCUCAAUUUAGAGUCCAAGGGCUGAAGGACUUAUAAUCAUGAUUCCCCUUUAGAUAUAAAUUUAUAAAUUGCACUCAACAGAGGAUUGAGCAUCA
B12: chr1:53517203:53517204:+_ENSG00000116171_ENST00000408941|hu_mus|FALSE|FALSE (ssRNA)
RNA: GGGAGUUCUACAGUCCGACGAUCUCAGGAAGAGCUGUUUUAAUUUUCUUUUUAAAUCUUCCAAAAGCAUAUUUUUAUCCCAAACCUAAAUUAUAACAAAUAGCAUUAGAAUUAGAAAAACUUGGAAGAAAGAUAAAUGCAGACCAACAGAGGAUUGAGCAUCA
B13: chr11:60965389:60965390:-_ENSMUSG00000042506_ENSMUST00000041683|mus_hu|FALSE|FALSE (ssRNA)
RNA: GGGAGUUCUACAGUCCGACGAUCCAGCUCCUCAAAAUGGAAGGGGAAAGGAAGAGUAAACAUCUUGGUAAAUAAAGUCUCCAACCACAGCACAGUCAUUGGAAUUUUUUUCUUCAUUUUUAUUUUCAAACUUACAGUAAACAACAACAGAGGAUUGAGCAUCA
B14: chr5:180275300:180275301:-_ENSG00000196670_ENST00000512132|hu_mus|motif|central (ssRNA)
RNA: GGGAGUUCUACAGUCCGACGAUCAGUUGUGAUCUUCCUACCACAAACCAUUACUGUUAAGUCUAUAAUUCAUGACCCACGGAUAAACUGAUAUUCCCUGAAACCAUCCUCUCCCUGAAUUUGCCUGUUGGAGGCCCUUCUUGGCAACAGAGGAUUGAGCAUCA
B15: chr6:38652254:38652255:-_ENSG00000124767_ENST00000373365|hu_hu|hu_hu_hu_mus_False|1_78 (ssRNA)
RNA: GGGAGUUCUACAGUCCGACGAUCCGAGAACUUCAUAGCAGGGAAGUCAAGCUUCUGGAUUAGCGUCAGUCCAAGAACCCUCGUAUAAAAAUCCAGGGACUUCUUAGGAUCCUUAAUUCUUAGCAUCGUUUGCUGCAAUAGAAACAACAGAGGAUUGAGCAUCA
B16: 61064472_61067304_1030_3pUTR_ENSG00000119541_ENST00000238497|human|control|control (ssRNA)
RNA: GGGAGUUCUACAGUCCGACGAUCUUCGUUUCUCAAAUCUUCGCCUAAUGGCAGAAUCCAGAACCCAGGGUAUAUUUGUAGCUCCCAGAACCAAAAUUCCAUCAUUGUCUACACCAACCCCUUGCAUUUGCACUAGGAACUCCGCAACAGAGGAUUGAGCAUCA
B17: chr20:33097842:33097843:+_ENSG00000078747_ENST00000374864|hu_hu|motif|central (ssRNA)
RNA: GGGAGUUCUACAGUCCGACGAUCAAAAAUAUUAAAUAGCCAAGCCCUAUAGAACUAGGGCCAGGGCUACUUCAAAUAUAACGGUUCUGUAUUUUAAAAAUAUAGGGCAGAAAGCCUUUUGGGUGAUAUUUAUAUAUUUUCACACAACAGAGGAUUGAGCAUCA

Each binder was assayed against T1, UNK ZnF1-3 (assay: nsRBNS (natural sequence RNA bind-n-seq); RBNS binding buffer (assumed for nsRBNS): 25 mM Tris pH 7.5, 150 mM KCl, 3 mM MgCl2, 0.01% Triton X-100, 500 ug/ml BSA, 20 U/ml SUPERase-In, 4 C; UNK is unkempt and MSI1 is Musashi-1; names of the RNAs are library labels; protein concentration not given here; high values mean tight binding).

**Q.** How did the binding signal turn out when B1 was run?
**A.** The binding signal was 1.03 enrichment R.

**Q.** How did the binding signal turn out when B2 was run?
**A.** The binding signal was 0.355 enrichment R.

**Q.** B3 was tested. Which binding signal did it give?
**A.** The binding signal was 0.873 enrichment R.

**Q.** B4 was tested. Which binding signal did it give?
**A.** Its binding signal is 0.733 enrichment R.

**Q.** B5 was tested. Which binding signal did it give?
**A.** The binding signal was 1.03 enrichment R.

**Q.** With B6 as the binder, how does the binding signal read?
**A.** Its binding signal is 4.8 enrichment R.

**Q.** With B7 as the binder, how does the binding signal read?
**A.** The binding signal was 11.8 enrichment R.

**Q.** With B8 as the binder, how does the binding signal read?
**A.** Its binding signal is 4.18 enrichment R.

**Q.** Which binding signal does the source give for B9 here?
**A.** Its binding signal is 1.53 enrichment R.

**Q.** B10 was tested. Which binding signal did it give?
**A.** The binding signal was 1.07 enrichment R.

**Q.** Which binding signal does the source give for B11 here?
**A.** The binding signal was 4.87 enrichment R.

**Q.** Which binding signal does the source give for B12 here?
**A.** Its binding signal is 1.47 enrichment R.

**Q.** With B13 as the binder, how does the binding signal read?
**A.** Its binding signal is 2 enrichment R.

**Q.** For B14, which binding signal is on record?
**A.** The binding signal was 0.806 enrichment R.

**Q.** How did the binding signal turn out when B15 was run?
**A.** The binding signal was 1.08 enrichment R.

**Q.** With B16 as the binder, how does the binding signal read?
**A.** The binding signal was 1.29 enrichment R.

**Q.** Which binding signal does the source give for B17 here?
**A.** Its binding signal is 0.982 enrichment R.
